Results from PubChem BioAssay AID463215 (Sanford-Burnham Center for Chemical Genomics, 2010).
About 2,900 (63%) of roughly 4,600 compounds were called active.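 How the source made its calls: active means inhibition of yeast growth at or above a set limit in either of two replicates at 10 µM; inactive means the rest.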 The set was probably picked from earlier hits. The list is a sample of the results.

experiment: growth inhibitors of wild-type TIM10 yeast, confirmation, counter-screen for tim10-1 synthetic lethality project, single concentration, luminescence, S. cerevisiae (AID 463215);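 further: isogenic wild-type TIM10 control yeast grown in succinate dextrose medium; this counterscreen used the strain with wild-type TIM10; 0% = yeast with DMSO and 100% = medium wells lacking yeast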; conditions: S. cerevisiae tim10 strain growth, BacTiter-Glo luminescence, 24 h; at 10 µM; hits give high values

Row | SMILES | inhibition
1 | CC(C)NC(=O)/C(C#N)=C\c1ccc(N(C)C)c(Br)c1 | 46.6% (active)
2 | O=C(CSc1cccc[n+]1[O-])c1ccc(-c2ccccc2)cc1 | 44.2% (active)
3 | O=C(NNc1c2ccccc2nc2ccccc12)c1cc2ccccc2cc1O | -21.2% (inactive)
4 | O=C1NC(=O)C2C1C(c1ccc([N+](=O)[O-])cc1)=NN2Cc1ccccc1 (stereo unspecified) | 4.5% (inactive)
5 | CC(C)c1ccc(NC(=S)NC2CC3C=CC2C3)cc1 (stereo unspecified) | 35.2% (active)
6 | Cc1cc(N)n2nc(-c3ccc(C(C)(C)C)cc3)cc2n1 | 9.25% (inactive)
7 | Cc1cccc(C2=N/C(=C/c3cccs3)C(=O)O2)c1 | 22% (inactive)
8 | CC1CCCCC1NC(=O)/C(C#N)=C/C=C/c1ccccc1[N+](=O)[O-] (stereo unspecified) | 41.3% (active)
9 | O=C1NC(Nc2nc3ccccc3s2)(C(F)(F)F)C(=O)N1C1CCCCC1 (stereo unspecified) | 52.6% (active)
10 | Oc1ccc(/C=N/N(Cc2ccccc2)c2ccccc2)cc1 | 28.2% (inactive)
11 | O=C(Cc1ccccc1)NC(=S)Nc1ccc(N2CCCCC2)cc1 | 39.8% (active)
12 | CCOC(=O)C1=C(C)N=c2s/c(=C\C(=O)OC)c(=O)n2C1c1ccc(OC)cc1 (stereo unspecified) | 53.6% (active)
13 | CCOC(=O)c1ccc(N2C(=O)CC(N3CCC(C(=O)OCC)CC3)C2=O)cc1 (stereo unspecified) | 21.4% (inactive)
14 | Cc1[nH]c(=O)c(C(=O)/C=C/c2ccccc2)c2c1CCCC2 | 38.8% (active)
15 | COc1cc(/C=N/NC(=O)c2ccccc2)ccc1OS(=O)(=O)c1ccccc1 | 17.2% (inactive)
16 | Cn1c(-c2sccc2OCc2cccc(C(F)(F)F)c2)n[nH]c1=S | 34.8% (active)
17 | COc1ccc2c(CN3CCN(S(=O)(=O)c4cccs4)CC3)cc(=O)oc2c1 | -35.7% (inactive)
18 | C[C@@H]1C(c2ccc(F)cc2)=NN(c2ccc(Br)cc2)[C@H]1C(=O)N1CCOC1=O | 52.1% (active)
19 | O=C(Nc1ccc2c(c1)CCC2)c1ccc(Br)s1 | 44% (active)
20 | CCN(CC)CCN(C(=O)c1ccc(S(=O)(=O)N2CCOCC2)cc1)c1nc2cc3c(cc2s1)OCCO3 | 28.1% (inactive)
21 | N#C/C(=C\c1ccccc1C(F)(F)F)C(=O)Nc1ccccc1F | 46.9% (active)

Row | SMILES | inhibition
22 | O=C(Nc1ccc2oc(-c3ccccc3F)nc2c1)c1ccco1 | 62.4% (active)
23 | O=C(/C=C/Sc1ncn[nH]1)c1ccc(Cl)cc1 | 79% (active)
24 | O=C(Nc1cccc(Cl)c1)OCc1ccccn1 | 41.4% (active)
25 | COC(=O)c1c(NC(=O)CSc2nncs2)sc2c1CCCCC2 | 25.7% (inactive)
26 | CC(=O)Oc1ccc(N(C(C)=O)S(=O)(=O)c2ccc3ccccc3c2)cc1Br | 40.5% (active)
27 | Cc1[nH]n(C(N)=S)c(=O)c1N=Nc1ccc(Cl)cc1Cl | 51.7% (active)
28 | O=C(N/N=C\c1cccc(Br)c1)c1ccccc1-n1cccc1 | -4.2% (inactive)
29 | CC(=NCc1ccc2c(c1)OCO2)C1=C(O)c2ccccc2C1=O | 66.2% (active)
30 | Cc1ccccc1NCC(=O)N/N=C\c1ccc([N+](=O)[O-])s1 | 37.2% (active)
31 | NC(=S)N/N=C/c1coc2cc(Cl)ccc2c1=O | 50.8% (active)
32 | O=C(NC(Nc1nc2ccc([N+](=O)[O-])cc2s1)(C(F)(F)F)C(F)(F)F)c1ccccc1 | 77.7% (active)
33 | N/C(Cc1ccc([N+](=O)[O-])cc1)=N\OC(=O)COc1ccc2ccccc2c1 | 51% (active)
34 | COc1ccc(CNC(=O)/C(C#N)=C/c2cccc(OC)c2OC)cc1 | 80.8% (active)
35 | Cc1cc(C)cc(NC(=S)NCCc2c[nH]c3ccccc23)c1 | -10.2% (inactive)
36 | Cc1ccc(/C=N/NC(=S)NC2CCCCC2)o1 | 11.8% (inactive)
37 | FC(F)(F)c1cnc(Oc2ccccc2-c2nnc(-c3ccc(Cl)cc3)o2)c(Cl)c1 | 5.25% (inactive)
38 | COc1ccc(CN(C(=O)CSc2nnc(-c3ccc(OC)c(OC)c3)o2)c2ccc(F)cc2)cc1 | 19% (inactive)
39 | CC(C)N(Cc1ccccc1)C(=S)Nc1ccc(OC(F)F)cc1 | -14% (inactive)
40 | CCc1cc(C(N)=O)c(NC(=O)c2ccc(OC)cc2)s1 | 59.7% (active)
41 | O=C(N/N=C/c1c[nH]c2ccccc12)c1cc2ccccc2o1 | 22.9% (inactive)
42 | N/C(=N\OC(=O)c1cc(-c2ccccc2)nc2ccccc12)c1ccncc1 | 64.8% (active)

Row | SMILES | inhibition
43 | Cc1cc(C)nc(S/C=C/C(=O)c2ccccc2)n1 | 60.8% (active)
44 | Cc1cccc(NC(=O)c2ccc([N+](=O)[O-])o2)c1 | 81.6% (active)
45 | Cc1ccc(N2C(=O)C3C4C=CC(CC4)C3C2=O)cc1Cl (stereo unspecified) | 0.2% (inactive)
46 | COc1ccc(/C=C(\C#N)C(=O)ONC2=NCCCCC2)cc1 | 59% (active)
47 | O=C(NCc1ccc2c(c1)OCO2)c1c(O)nc2sccn2c1=O | 27.8% (inactive)
48 | COc1cccc(OCc2cc(C(=O)N3CCN(C(=O)c4ccco4)CC3)no2)c1 | 8.3% (inactive)
49 | Nc1cc(OC(=O)c2ccccc2Br)nn1S(=O)(=O)c1ccccc1 | 48% (active)
50 | O=C1c2ccccc2S(=O)(=O)N1CC(O)Cn1c2ccccc2c2ccccc21 (stereo unspecified) | 46.1% (active)
51 | Fc1ccc(/C=N/n2c(COc3ccccc3)n[nH]c2=S)cc1 | 37% (active)
52 | COc1ccc(Nc2nc(N)nc(CSC(=S)N3CCC(C)CC3)n2)cc1 | -1% (inactive)
53 | CCOC(=O)C1Sc2[nH]c(=O)sc2C(c2ccc(Cl)cc2)C1C(=O)OCC (stereo unspecified) | 48.2% (active)
54 | O=C(/C=C/c1ccc(Cl)c([N+](=O)[O-])c1)c1cccnc1 | 81.2% (active)
55 | COc1ccc(C(=O)COC(=O)c2ccc([N+](=O)[O-])s2)cc1OC | 81.8% (active)
56 | CCc1ccc2c(c1)C1(NN=C(c3ccccc3)S1)C(=O)N2 (stereo unspecified) | 43.3% (active)
57 | CN1C(=O)/C(=N/OC(=O)c2ccccc2Br)c2ccccc21 | 61.5% (active)
58 | N/C(=N\OC(=O)Nc1ccc(Cl)c(Cl)c1)c1ncc(C(F)(F)F)cc1Cl | 72.8% (active)
59 | COc1cc(NC(=O)c2cccs2)ccc1NC(=O)c1ccccc1Cl | 5.7% (inactive)
60 | Cc1nc2sc(C(=O)c3ccccc3)c(N)c2c2c1CCCC2 | 23% (inactive)
61 | COc1ccc(CS(=O)/C(Cl)=C(/Cl)C(=O)Nc2ccc(OC)nc2)cc1 (stereo unspecified) | 78.3% (active)
